HIF act: HIF pathway transcriptional activators, primary screen, cell-based, U2OS HRE-luciferase, luminescence; U2OS HRE-luciferase reporter; normalized: DMSO 0%, desferrioxamine 100%; AID 1910, 2009; activation, % at 7.5 µM (by protocol); actives 0.32% (n = 300,000);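 active means mean activation of at least 10% of the iron chelator positive control signal, with at least half of replicates also reaching 10%; inconclusive means mean and replicate majority disagree about reaching 10%; inactive means mean and most replicates under 10%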
SUMO Mot1 rescue: yeast Mot1-301 growth rescue at high temperature, primary screen, SUMOylation pathway inhibitor project, S. cerevisiae, ATP luminescence, 38.5C; growth rescue, % at 18.8 µM; S. cerevisiae Mot1-301 growth rescue; percent above DMSO median, 100 means doubled; actives 1% (n = 320,000); AID 2716, 2010;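 active means every valid replicate shows activation above 250% relative to neutral control wells; inactive means the rest, any valid replicate at or below 250%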;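 further: OY570 slx delta 5 strain wells were the positive control but not used for scaling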
ALR inh: inhibitors of human ALR sulfhydryl oxidase, primary screen, biochemical, H2O2 detection, HRP-luminol luminescence, single point | purified ALR, DTT oxidation | AID 485317, 2010 | inhibition, % (test concentration not listed) | actives 3.8% (n = 290,000);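 active means mean replicate inhibition above about 79%, with every replicate also reaching it, limit read from the data; inconclusive means only one of the two criteria met; inactive means mean below limit and not every replicate reaching it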
Target sequence (P55789 whole entry, looked up): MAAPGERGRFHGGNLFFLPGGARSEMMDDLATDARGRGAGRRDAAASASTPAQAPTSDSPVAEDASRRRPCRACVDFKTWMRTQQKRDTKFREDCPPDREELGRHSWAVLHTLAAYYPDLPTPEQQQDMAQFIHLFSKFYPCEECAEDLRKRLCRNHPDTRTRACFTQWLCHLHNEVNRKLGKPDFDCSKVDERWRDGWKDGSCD
AI-2 QS modul: Vibrio harveyi AI-2 quorum sensing modulators, primary screen, JMH597 strain, luminescence/OD600 ratio; activity change, % at 7.5 µM; AID 2094, 2009; Vibrio harveyi JMH597 AI-2 luminescence/OD600 ratio, 9 h; hits give low values; strain lacks LuxN and CqsS sensors; 0 = neutral-control median; actives 0.4% (n = 300,000); in the data active means activity change below about -75%, passing the limit was not always enough; inconclusive means no clear call, values can overlap the other calls;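 further: luminescence divided by OD600 gain over 9 h not by final OD600 alone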
* = called active by the depositor; ? = inconclusive; nt = not tested or not shown. Only some compounds are listed: those with a hit (about 4.8% of all), similar ones and a draw of the others.

SMILES | HIF act | SUMO Mot1 rescue | ALR inh | AI-2 QS modul
O=C(O)C1Cc2ccccc2CN1S(=O)(=O)c1ccccc1 (stereo unspecified) | 0 | -3 | -2 | 9
CC(C)c1ccc(CNCCCSc2ncccn2)cc1 | -18 | 2 | -5 | 1
OC(COc1ccccc1Cl)CN1CCN(CC(O)COc2ccccc2Cl)CC1 (stereo unspecified) | 0 | 45 | -2 | 24
Cc1ccc(-n2c(SCC(N)=O)nc(O)cc2=O)cc1 | 0 | -19 | 0 | 35
COc1ccc(OC)c(NC(=O)C2CCCN(S(C)(=O)=O)C2)c1 (stereo unspecified) | -3 | 8 | -7 | 11
Cc1ccc(NC(=O)CSc2nc3c(c(=O)[nH]2)CCC3)cc1C | 0 | -10 | 18 | -10
COc1ccc(N2CCN(CC(O)COc3ccc(F)cc3)CC2)cc1 (stereo unspecified) | 1 | 6 | 99* | 6
Cc1ccc(C(=O)CSc2nc(C(C)C)nc3ccccc23)cc1 | 0 | 9 | 98* | 4
C[n+]1c2n(c3ccccc31)N=C(c1ccc(Br)cc1)CS2 | 0 | -3 | 99* | 2
COc1ccc(CN2CCNC(=O)C2CC(=O)N(C)C2CCOCC2)c(F)c1 (stereo unspecified) | -1 | -1 | -5 | 20
CCSc1nnc(NC(=O)c2ccccn2)s1 | -29 | 58 | 2 | -121*
O=C(CSCc1ccc(Cl)cc1Cl)Nc1ccccc1C(=O)Nc1ccc(C(=O)O)cc1 | 0 | -13 | 97* | 19
Cc1cccn2c(=O)c3cc(C#N)c(=NC(=O)c4ccccc4)n(Cc4ccco4)c3nc12 | 0 | -1 | 89* | 14
COc1ccc(Nc2ccc(OC)cc2)cc1 | 1 | -13 | 99* | -12
CCN(CC)S(=O)(=O)c1cc(NC(=O)c2ccc(-n3cncn3)c([N+](=O)[O-])c2)ccc1C | 0 | -12 | -8 | 22
CC1(c2cnc(Nc3ccccc3)s2)CCC(=O)O1 (stereo unspecified) | 0 | 0 | 97* | -10
O=S(=O)(NCCC1=CCCCC1)c1ccc(OC(F)(F)F)cc1 | 0 | -15 | -3 | 0
C[N+]1(CCCCSc2ccc(O)cc2)CCCCC1 | -1 | -18 | 99* | 11
Cc1[nH]c2ccccc2c1C(=O)COC(=O)c1ccc([N+](=O)[O-])s1 | -2 | -5 | -42 | -128*
O=C(CSc1nnc(CNC(=O)c2cccs2)o1)Nc1cccc(F)c1 | nt | 6 | 99* | 37
CCOc1cc(CNc2ccccc2SC)ccc1O | 1 | -5 | 80* | 33
COc1ccccc1-c1cc(C(F)(F)F)nc(S(=O)(=O)CCCC(=O)NCc2ccc(F)cc2)n1 | 26* | 7 | 61 | 16
COc1cccc(NC(=S)N2CCN(S(C)(=O)=O)CC2)c1 | nt | -17 | -18 | 9
O=C(COC(=O)c1ccccc1NCCO)NNC(=O)c1cccs1 | 0 | -6 | -1 | 13
Cc1ccccc1C(=O)NNC(=O)C1CC(=O)N(c2ccc3c(c2)OCCO3)C1 (stereo unspecified) | nt | -3 | 0 | nt
SMILES | HIF act | SUMO Mot1 rescue | ALR inh | AI-2 QS modul
CC(=O)C1=C(O)C(=O)N(Cc2ccccc2)C1c1ccc(Cl)cc1 (stereo unspecified) | 1 | -17 | 4 | 13
Nc1nc2ccc(C(=O)NC3CCCCC3)cc2s1 | 0 | 5 | 9 | 10
N#Cc1c2n(c3c(=S)nc[nH]c13)CCCCC2 | 0 | 5 | 93* | 30
Cc1ccc(NC(=O)C2CCCN2C(=O)OCc2ccccc2)cc1F (stereo unspecified) | nt | -4 | -5 | 12
CC(Oc1ccc2cc(-c3ccccc3)c(=O)oc2c1)C(=O)NCC1CCC(C(=O)O)CC1 (stereo unspecified) | 0 | 743* | -6 | 12
C=CCSc1nc(N)c(NC(=O)c2ccco2)c(=O)[nH]1 | nt | -1 | -1 | nt
CCOC(=O)c1[nH]c(C)c(C(=O)N2CCN(c3ccccc3)CC2)c1C | 0 | -7 | 98* | 10
NC(=O)COC(=O)c1sc2ccccc2c1Cl | -1 | 545* | -1 | 20
Cc1ccc(NS(=O)(=O)c2ccc(C(=O)N3CCN(c4ccccn4)CC3)cc2)cc1 | 0 | 34 | -2 | 4
COc1cccc(-c2noc(Cn3nc(C)c([N+](=O)[O-])c3C)n2)c1 | 0 | -5 | 92* | -11
COc1ccccc1OCc1nnc(SCC(=O)NCc2ccco2)n1-c1ccccc1 | 423* | 8 | -5 | -3
CC(C)C(C(=O)NC1CCCC1)N(CC1CCCO1)C(=O)CNS(=O)(=O)c1ccccc1 (stereo unspecified) | 1 | -4 | 7 | 13
COc1cc(/C=N/n2c(-c3n[nH]c4c3CCC4)n[nH]c2=S)ccc1O | 0 | -7 | 99* | 29
CCOC(=O)C1CCN(S(=O)(=O)c2cccc(-c3cn4cc(C)ccc4n3)c2)CC1 | 0 | 1 | -4 | 26
Cc1ccc(S(=O)(=O)c2cnc3cc(C)nn3c2N)cc1 | -1 | -7 | -3 | -90*
O=C(c1ccoc1)N1CCCC(N2CCN(c3cccc(Cl)c3)CC2)C1 (stereo unspecified) | 1 | -11 | 93* | 11
Cc1ccccc1SCC(=O)OCC(=O)N(C)c1c(N)n(Cc2ccccc2)c(=O)[nH]c1=O | 0 | -4 | nt | 38
Cc1cc(NC(=O)COc2coc(CN3CCN(c4ccccc4F)CC3)cc2=O)no1 | 0 | -6 | -2 | 22
Nc1nnc(SCC(=O)OCC(=O)Nc2ccc(Br)cc2)s1 | 0 | 26 | 99* | 10
OCCN(CCO)CC(O)CN(c1ccccc1)c1ccccc1 (stereo unspecified) | 0 | 0 | 99* | nt
C[C@@H](NC(=O)c1nc[nH]c1C(=O)NCc1ccccc1)c1ccccc1 | nt | -8 | 0 | nt
Cc1ccc(Nc2nc(C(=O)NCc3ccco3)cs2)cc1 | 1 | 8 | 17 | 10
CC1(C)C(=O)Nc2ccccc2N1C(=O)COC(=O)CSc1ccc(F)cc1 | nt | 0 | 1 | nt
COc1cccc(CC(=O)Nc2ccccc2N2CCCC2)c1 | 0 | 9 | 98* | 26
COc1ccccc1C1Nc2ccccc2NC2=C1C(=O)CC(C)(C)C2 (stereo unspecified) | 0 | 4 | 99* | 7
SMILES | HIF act | SUMO Mot1 rescue | ALR inh | AI-2 QS modul
COc1ccccc1/C=N/NC(=O)c1ccc(=O)n(C)c1 | 0 | 7 | -3 | 4
CC(C)OCCCNC(=O)C1CCN(S(=O)(=O)c2ccc3nc4c(c(C(=O)O)c3c2)CCCCC4)CC1 | 0 | 2 | -6 | 12
CC1(C)NC(=O)N(CCCCOc2ccccc2[N+](=O)[O-])C1=O | -1 | 6 | -9 | 13
CCOc1ccc(C2C(C(=O)c3cccs3)=C(O)C(=O)N2CCN2CCOCC2)cc1 (stereo unspecified) | 1 | -4 | -5 | -4
O=C(Nc1nc2ccccc2s1)C1CCCO1 (stereo unspecified) | 1 | 12 | 2 | 45
Cc1cc(C)n(/N=C/c2c[nH]c3ccccc23)c(=O)c1C#N | 0 | 296* | -7 | 17
COc1cc(/C=C/C(=O)OC2CC3CCC2(C)C3(C)C)ccc1O (stereo unspecified) | 1 | -8 | ? | 4
Cc1cc(C(=O)NNC(=O)[C@H](C)NC(=O)c2ccc(Br)cc2)c(C)o1 | nt | 155 | nt | nt

Screening data (PubChem BioAssay)
